Source: PubChem BioAssay (NCATS)
Where “and” joins values, the source holds several entries; their conditions need not be identical. Equal values may be shown once. Records with an inconclusive call do not appear. The source holds several records for some structures; these can differ, active in one and inactive in another. Calls of active or inactive are those of the source. Calls follow the shape of the dose curve; as a rule, active = well fitted curve in the direction sought with a large enough effect; inconclusive = small, poorly fitted or top-dose-only effect, or another doubt; inactive = no such curve, though single readings can be large; an effect the other way counts as inactive or inconclusive.

Tests used:
[1] = tested on: CASKI; test: Primary qHTS to identify gynecologic anti-cancer compounds using libraries of approved drugs and bioactive compounds (AID 1345084); conditions: Gynecologic cancer cell panel viability, ATPlite luminescence, 48 h; series mostly up to 57.5 µM; also: nearly all actives have a fitted effect of over 55% in size
Method in brief: (§1)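 In this quantitative HTS, cell killing is estimated from loss of ATP-dependent luciferase light. Cells see five compound concentrations over a 48 h exposure.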

[2] = tested on: Es-2; test: as above; conditions: Gynecologic cancer cell panel viability, ATPlite luminescence, 48 h; series mostly up to 57.5 µM
Method in brief: as §1

[3] = tested on: HeLa; test: as above; conditions: Gynecologic cancer cell panel viability, ATPlite luminescence, 48 h; series mostly up to 57.5 µM
Method in brief: as §1

[4] = tested on: Hek293T; test: as above; conditions: Gynecologic cancer cell panel viability, ATPlite luminescence, 48 h, control line for the selectivity index; series mostly up to 57.5 µM
Method in brief: as §1

[5] = tested on: JEG-3; test: as above; conditions: Gynecologic cancer cell panel viability, ATPlite luminescence, 48 h; series mostly up to 57.5 µM
Method in brief: as §1

[6] = tested on: OV90; test: as above; conditions: Gynecologic cancer cell panel viability, ATPlite luminescence, 48 h; series mostly up to 57.5 µM
Method in brief: as §1

[7] = tested on: PA-1; test: as above; conditions: Gynecologic cancer cell panel viability, ATPlite luminescence, 48 h; series mostly up to 57.5 µM
Method in brief: as §1

[8] = tested on: SKOV3; test: as above; conditions: Gynecologic cancer cell panel viability, ATPlite luminescence, 48 h; series mostly up to 57.5 µM
Method in brief: as §1

[9] = tested on: Tov-21-G; test: as above; conditions: Gynecologic cancer cell panel viability, ATPlite luminescence, 48 h; series mostly up to 57.5 µM
Method in brief: as §1

[10] = tested on: Tov112D; test: as above; conditions: Gynecologic cancer cell panel viability, ATPlite luminescence, 48 h; series mostly up to 57.5 µM
Method in brief: as §1

[11] = Drug repurposing screens with cells derived from glioblastoma tumor samples (AID 1345199); conditions: GBM patient neurospheres viability, ATP luminescence, 48 h; also: nearly all actives have a fitted effect of over 40% in size
Method in brief: (§2)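 Primary testing used CD133+ neurospheres from four GBM patients, seven concentrations, 48 h exposure and ATP-based viability; confirmation added three slower-growing patient lines.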

[12] = tested on: astro; test: as above; conditions: viability, ATP luminescence, 48 h; series mostly up to 45.9 µM
Method in brief: as §2

[13] = at 45.9 µM (top of the series), tumour line B
[14] = at 45.9 µM (top of the series), tumour line D
[15] = at 46 µM (top of the series), tumour line A
[16] = at 46.1 µM (top of the series), tumour line C
[17] = at 20 µM (top of the series), tumour line C
[18] = at 21.2 µM (top of the series), tumour line B
[19] = at 21.2 µM (top of the series), tumour line D
[20] = at 21.3 µM (top of the series), tumour line A
% is scaled to controls: 0 for no effect and ±100 for the full control effect; potency is read from the fitted curve at half-maximal effect.

CC1(C)Oc2ccc(C#N)cc2[C@@H](N2CCCC2=O)[C@@H]1O
inactive: Potency [1] | Potency [2] | Potency [3] | Potency [4] | Potency [5] | Potency [6] | Potency [7] | Potency [8] | Potency [9] | Potency [10] | activity, negative = cell killing [11, 13] -7.82% and 2.52% | activity, negative = cell killing [11, 14] -4.19% and -0.466% | activity, negative = cell killing [11, 15] -32.5% and -12.3% | activity, negative = cell killing [11, 16] -7.78% and -4.72% | Potency [12]

CCCCN1CCCC[C@H]1C(=O)Nc1c(C)cccc1C
inactive: Potency [1] | Potency [2] | Potency [3] | Potency [4] | Potency [5] | Potency [6] | Potency [7] | Potency [8] | Potency [9] | Potency [10] | activity, negative = cell killing [11, 13] -6.49% | activity, negative = cell killing [11, 14] -12.7% | activity, negative = cell killing [11, 15] -27.7% | activity, negative = cell killing [11, 16] 5.13% | Potency [12]

CC1CC(OC(=O)C(O)c2ccccc2)CC(C)(C)N1C (centres undefined)
inactive: Potency [1] | Potency [2] | Potency [3] | Potency [4] | Potency [5] | Potency [6] | Potency [7] | Potency [8] | Potency [9] | Potency [10] | activity, negative = cell killing [11, 17] 14.2% | activity, negative = cell killing [11, 18] 1.64% | activity, negative = cell killing [11, 19] -6.11% | activity, negative = cell killing [11, 13] -1.01% | activity, negative = cell killing [11, 14] 1.15% | activity, negative = cell killing [11, 15] -25.8% | activity, negative = cell killing [11, 16] -11% | Potency [12]

COc1cc(C(=O)N2CCOCC2)cc(OC)c1OC
inactive: Potency [1] | Potency [2] | Potency [3] | Potency [4] | Potency [5] | Potency [6] | Potency [7] | Potency [8] | Potency [9] | Potency [10] | activity, negative = cell killing [11, 13] 8.47% and -7.54% | activity, negative = cell killing [11, 14] 3.68% and -23% | activity, negative = cell killing [11, 15] -14.2% | activity, negative = cell killing [11, 16] -7.33% and -2.64% | Potency [12]

Oc1ccc(C(O)CNCCCCCCNCC(O)c2ccc(O)c(O)c2)cc1O (centres undefined)
inactive: Potency [1] | Potency [2] | Potency [3] | Potency [4] | Potency [5] | Potency [6] | Potency [7] | Potency [8] | Potency [9] | Potency [10] | activity, negative = cell killing [11, 13] -10.1% | activity, negative = cell killing [11, 14] -27.7%

CCOc1ccc2ccccc2c1C(=O)N[C@@H]1C(=O)N2[C@@H]1SC(C)(C)[C@@H]2C(=O)O
inactive: Potency [1] | Potency [2] | Potency [3] | Potency [4] | Potency [5] | Potency [6] | Potency [7] | Potency [8] | Potency [9] | Potency [10] | activity, negative = cell killing [11, 17] 10.1% | activity, negative = cell killing [11, 18] -3.6% | activity, negative = cell killing [11, 19] -26.3% | activity, negative = cell killing [11, 20] -12.7% | Potency [12]

NS(=O)(=O)c1cc2c(cc1Cl)NC(CSCc1ccccc1)=NS2(=O)=O
inactive: Potency [1] | Potency [2] | Potency [3] | Potency [4] | Potency [5] | Potency [6] | Potency [7] | Potency [8] | Potency [9] | Potency [10] | activity, negative = cell killing [11, 17] 5.29% | activity, negative = cell killing [11, 18] -6.25% | activity, negative = cell killing [11, 19] -24.5% | activity, negative = cell killing [11, 20] -18.3% | Potency [12]

O=C1Nc2ccc(Cl)cc2[C@@](C#CC2CC2)(C(F)(F)F)O1
active: Potency ([11]; tumour line A) 17.8 µM
inactive: Potency [1] | Potency [2] | Potency [3] | Potency [4] | Potency [5] | Potency [6] | Potency [7] | Potency [8] | Potency [9] | Potency [10] | activity, negative = cell killing [11, 13] -20.8% | activity, negative = cell killing [11, 16] -5.83%

C[C@]12CC[C@@H]3c4ccc(O)cc4CC[C@H]3[C@@H]1CC[C@@H]2OC(=O)CCC1CCCC1
active: Potency [3] 10 µM and 20 µM | Potency ([11]; tumour line A) 7.94 µM and 22.4 µM | Potency ([11]; tumour line B) 35.5 µM | Potency ([11]; tumour line D) 35.5 µM and 20 µM
inactive: Potency [1] | Potency [2] | Potency [4] | Potency [5] | Potency [6] | Potency [7] | Potency [8] | Potency [9] | Potency [10] | activity, negative = cell killing [11, 16] -26.4% and -9.85%

O=C(O)CC(O)C(=O)O (centres undefined)
inactive: Potency [1] | Potency [2] | Potency [3] | Potency [4] | Potency [5] | Potency [6] | Potency [7] | Potency [8] | Potency [9] | Potency [10] | activity, negative = cell killing [11, 13] -10.7% | activity, negative = cell killing [11, 14] -4.49% | activity, negative = cell killing [11, 15] -24.7% | activity, negative = cell killing [11, 16] -13.6% | Potency [12]

O=C1OC(OC(=O)c2cccnc2Nc2cccc(C(F)(F)F)c2)c2ccccc21 (centres undefined)
inactive: Potency [1] | Potency [2] | Potency [3] | Potency [4] | Potency [5] | Potency [6] | Potency [7] | Potency [8] | Potency [9] | Potency [10] | activity, negative = cell killing [11, 13] -18.8% | activity, negative = cell killing [11, 14] 3.71%
